Screening results (PubChem)
Compounds with a hit are over-represented: about 3.6% of the library has one in this group of screens.
IkB sig inh – inhibitors of IkB signaling in ABC-DLBCL cells; 110,000 tested, 0.04% active; Potency, µM (top dose mostly 57.1 µM), for inactives: at the top dose IkBa stabilization activation; ABC-DLBCL IkBa-CBG/CBR dual luciferase ratio, 4 h; response scale: scaled: untreated 0%, proteasome inhibitor 100%; active = well fitted curve in the direction sought with a large enough effect in the signal ratio, not every such curve was filed as active; inconclusive = small, poorly fitted or top-dose-only effect, or a change in a side signal; the % refers to the signal ratio;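 also: the direction sought is a rising ratio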
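Curves were fitted separately to fusion (green), unfused (red) and ratio luminescence, then classed by r2, magnitude and activity. Cells: OCI-Ly3, 4 h compound plus doxycycline at 37C; 10 uM MG-132 defined full response.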
Hsp90 Hop PPI – changes Hsp90-Hop TPR2A binding signal, up or down. 71,000 tested, 0.44% active. AlphaScreen TPR2A-His6 binding biotin-Hsp90 C-terminal peptide. Potency, µM (titrated, usually from 57 µM), inactives show at the top dose activity change, negative = inhibition; active = well fitted curve in either direction with a large enough effect; inconclusive = small, poorly fitted or top-dose-only effect, or another doubt; also: % is scaled to controls: 0 for no effect and ±100 for the full control effect
15-hLO inh – 15-hLO (ALOX15) enzyme inhibition; P16050; purified 15hLO-1, xylenol orange hydroperoxide absorbance; Potency, µM (doses to about 57.1 µM), for the others: top-dose activity change, negative = inhibition, hits mostly inhibitors; 74,000 tested, 1.4% active; AID 887; also: % is scaled to controls: 0 for no effect and ±100 for the full control effect; nearly all actives have a fitted effect of over 55% in size
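Readout: Fe(III)-xylenol orange absorbance, 573-to-405 nm ratio as reaction progress. Enzyme 40 nM purified human 15hLO-1, substrate 50 uM arachidonic acid, 6 min RT after 15 min compound preincubation; Hepes pH 7.5 buffer with Triton X-100.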
CRE Fsk mod – modulators of forskolin-stimulated CRE signaling in CHO cells; Potency, µM (series often up to 38.2 µM), inactives show at the highest dose activity change, negative = inhibition, usual class: activators; 71,000 tested, 2.5% active; CHO CRE-bla reporter (cAMP response element driving beta-lactamase), forskolin EC10, beta-lactamase ratio; active = well fitted activation curve with a large enough effect in the signal ratio, with a control signal flat, not every such curve was filed as active; inconclusive = small, poorly fitted or top-dose-only effect, or effect the other way, or a change in a side signal; the % refers to the signal ratio; also: % of control where 0% means no effect
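CRE-bla CHO cells stimulated with EC10 NKH 477 (water-soluble forskolin) and compound titrations, 3 h at 37C; beta-lactamase read with CCF4 after 2 h at room temperature. Activity from 460/530 nm emission ratio, AC50 values for positive or negative modulation.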
Tau filament bind – binds recombinant human tau filaments. Potency, µM (titrated, usually from 57.1 µM), for inactives: at the highest dose activity change, negative = inhibition. 71,000 tested, 2% active. recombinant tau filaments, thioflavin S fluorescence, 15 h; filaments grown with octadecylsulfate alongside compound. P10636;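 also: % is scaled to controls: 0 for no effect and ±100 for the full control effect; actives lower thioflavin S fluorescence by blocking filaments or displacing dye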
Target sequence (P10636 whole entry, looked up): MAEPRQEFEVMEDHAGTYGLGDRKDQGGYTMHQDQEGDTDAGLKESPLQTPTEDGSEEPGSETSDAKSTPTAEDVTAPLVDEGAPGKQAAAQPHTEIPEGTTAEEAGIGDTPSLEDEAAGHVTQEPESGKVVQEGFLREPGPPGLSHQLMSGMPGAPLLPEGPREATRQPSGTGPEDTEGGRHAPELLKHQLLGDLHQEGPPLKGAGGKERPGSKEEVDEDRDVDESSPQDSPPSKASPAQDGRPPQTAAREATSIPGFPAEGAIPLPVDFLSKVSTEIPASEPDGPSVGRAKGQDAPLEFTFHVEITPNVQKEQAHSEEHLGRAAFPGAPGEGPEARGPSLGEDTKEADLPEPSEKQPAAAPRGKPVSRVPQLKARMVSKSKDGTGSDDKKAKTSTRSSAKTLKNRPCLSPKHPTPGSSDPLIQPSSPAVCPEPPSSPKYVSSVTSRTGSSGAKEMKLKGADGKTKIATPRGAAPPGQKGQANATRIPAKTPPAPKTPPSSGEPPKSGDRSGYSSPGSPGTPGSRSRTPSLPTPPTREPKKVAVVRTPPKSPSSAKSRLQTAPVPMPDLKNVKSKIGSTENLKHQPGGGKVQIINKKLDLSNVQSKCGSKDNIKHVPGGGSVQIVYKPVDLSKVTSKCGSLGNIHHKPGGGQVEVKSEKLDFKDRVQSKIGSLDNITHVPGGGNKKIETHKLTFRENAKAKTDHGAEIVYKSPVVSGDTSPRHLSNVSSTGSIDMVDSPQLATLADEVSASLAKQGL
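Thioflavine S fluorescence (ex 450, em 510 nm) reports filaments formed from 1 uM human tau plus 30 uM ODS over 15 h at 37 C (10 mM HEPES pH 7.4, 100 mM NaCl, 5 mM DTT); compounds displacing dye or blocking filaments lower signal.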
Starred values were filed as active, the others as inactive; i = inactive; ? = inconclusive; nt = no result shown; [ ] = another dose, or the depositor's remark. Unless noted, calls follow the shape of the dose curve; as a rule, active = well fitted curve in the direction sought with a large enough effect; inconclusive = small, poorly fitted or top-dose-only effect, or another doubt; inactive = no such curve, though single readings can be large; an effect the other way counts as inactive or inconclusive. Potency is read from the fitted curve at half-maximal effect.

SMILES	IkB sig inh	Hsp90 Hop PPI	15-hLO inh	CRE Fsk mod	Tau filament bind
Cc1cc2cc(CNC(=O)c3cccs3)ccc2n1C	-0.2%	-15.2%	15.8µM*	3.1%	25.1µM*
COc1ccc(CNc2nc(-c3ccc(N(C)C)cc3)nc3ccccc23)c(OC)c1	5.6%[11.4 µM]	-21.9%	10µM*	?	i
Cc1ccc(NC(=O)c2nc(S(C)(=O)=O)ncc2N(Cc2ccc(C(C)(C)C)cc2)Cc2ccco2)cc1C	0.0%	nt	nt	nt	nt
Fc1cccc(Cl)c1/C=N\N=C1c2ccccc2-c2ccccc21	2.5%[11.4 µM]	?	-1.0%[11.4 µM]	-10.6%[7.6 µM]	3.98µM*
O=C(Nc1cccc(F)c1)N1CC2(CCN(C(=O)c3cccc(F)c3)CC2)C1	0.8%[11.4 µM]	-2.3%	1.6%	-12.9%	0.6%
Cc1ccc(Nc2sc(C(=O)c3ccccc3)c(N)c2S(=O)(=O)c2ccccc2)c(C)c1	-0.9%	nt	nt	nt	nt
FC(F)(F)c1cc(CN2CC3(CCNCC3)C2)cc(C(F)(F)F)c1	-4.0%[11.4 µM]	-1.8%	2.7%	4.3%	12.6µM*
NC(=O)CSc1nnc(-c2cc3ccccc3o2)n1Cc1ccccc1	0.9%	-7.1%	3.7%	-8.6%	223.6%
Cc1ccc(C2C(C#N)=C(N)SC(N)=C2C#N)c(C)c1	?	1.8%	?	-5.5%	259.2%
CCOC(=O)c1c(NC(=O)C(F)(OC)C(F)(F)F)sc2c1CCN(C)C2 (stereo unspecified)	0.9%	-9.7%	-12.8%	10µM*	72.7%
CSc1nc(N)nc(SCC(=O)c2ccccc2)c1C#N	?	1.5%	2.2%	3.16µM*	21.1%
CCc1nc2cc(C)nn2c2nc3ccccc3n12	0.0%	-1.2%	5.6%	3.16µM*	0.9%
Cc1cc(N2CCN(C(=O)c3ccco3)CC2)n2nc(C)c(-c3ccccc3)c2n1	1.0%	3.1%	-0.4%	7.94µM*	106.6%
N#CC1=C(N)C(C#N)(C#N)[C@H](c2ccoc2)[C@H]2CN(Cc3ccccc3)CC=C12	6.5%	-15.3%	?	10µM*	i
COc1ccc(CNc2nc(-c3cccc(C#N)c3)nc3ccccc23)c(OC)c1	0.6%[11.4 µM]	0.5%	6.8%	2µM*	35.2%
COc1ccc(CN(C)S(=O)(=O)c2nnc(NC(=O)C(C)C)s2)cc1OC	-1.8%	nt	nt	nt	nt
COc1ccc(NC(=O)CSc2nncs2)cc1OC	-0.5%	-4.1%	-3.2%	22.0%	-13.5%
c1ccc2sc(SN3CCOCC3)nc2c1	-3.5%	-3.2%	2µM*	?	-10.8%
c1ccc(C2=NCCCN2)cc1	0.4%	1.4%	4.0%	-10.0%	0.0%
CCC(C)n1cnc2c(c1=O)c1nc3ccccc3nc1n2Cc1ccc2c(c1)OCO2 (stereo unspecified)	?	3.0%	-16.9%	15.8µM*	3.16µM*
Cc1ccc(Cl)cc1NC(=O)C(NS(=O)(=O)c1cccc2nsnc12)c1ccccc1 (stereo unspecified)	1.7%	nt	nt	nt	nt
CCn1c(SCC(=O)OC)nc2sc3c(c2c1=O)CCC3	-3.8%	-1.7%	-23.2%	12.6µM*	-20.6%
C#CCN1C(C)=C(C(=O)OC)[C@@H](c2cccc([N+](=O)[O-])c2)C(C(=O)OCC)=C1C	2.7%	-8.8%	-9.4%	5.9%	-29.7%
Cc1ccc(Nc2ncnc3onc(C)c23)cc1Cl	0.5%	nt	nt	nt	nt
CC(=O)N(c1ccc2oc(=O)sc2c1)S(=O)(=O)c1cccs1	-0.1%	-7.9%	10µM*	-12.5%	-11.1%
SMILES	IkB sig inh	Hsp90 Hop PPI	15-hLO inh	CRE Fsk mod	Tau filament bind
CC1=C(C(=O)Nc2cc(-c3cccc(F)c3)[nH]n2)C2(CCCCC2)OC1=O	?	-5.7%	-4.3%	-17.7%	12.6µM*
O=C(c1cc2nc(-c3ccco3)cc(C(F)(F)F)n2n1)N1CCN(c2ccccn2)CC1	4.3%	-9.2%	-13.3%	?	25.1µM*
CCCn1c(CCC(=O)Nc2cc(Cl)c(OC)cc2OC)nc2cccnc21	1.1%	nt	nt	nt	nt
CCc1ccccc1NC(=O)Cn1nnc(C(=O)Nc2ccc(C)c(F)c2)c1N	-2.1%	nt	nt	nt	nt
COc1ccccc1NCCC(=O)OCC(=O)NCc1ccco1	6.9%	-7.9%	?	-10.8%	-14.7%
CC(=O)Nc1ccc(S(=O)(=O)NCC2CCC(C(=O)NCCN(CC(C)C)CC(C)C)CC2)cc1 (stereo unspecified)	-0.6%	nt	nt	nt	nt
Cc1cnc(CNc2ncnc3ccc(-c4ccc(N(C)C)cc4)cc23)cn1	5.1%[11.4 µM]	-20.7%	?	?	25.1µM*
CCOC(=O)C1=C(C)NC2=C(C(=O)c3ccccc32)C1c1cccnc1 (stereo unspecified)	-1.6%	-8.8%	0.9%	?	3.16µM*
CCCCC/C=C\C[C@H](O)/C=C\c1cccc(C[C@H](O)CCCCO)n1	3.9%	-10.6%	20µM*	?	-4.1%
